# Laboratory results published in ChEMBL document CHEMBL1157539, “Thousands of chemical starting points for antimalarial lead identification” (Nature, 2010).
# Several values for one entry are separate records, joined by “and”; a condition that tells them apart may be missing. Equal entries are not always repeated.
# Columns and labels:
# Type in all cases: functional
# Plasmodium falciparum [1] = assay: GSK_TCMDC: Inhibition of Plasmodium falciparum 3D7 in whole red blood cells, using parasite LDH activity as an index of growth. Test compounds present at 2uM
# Plasmodium falciparum [2] = assay: GSK_TCMDC: Inhibition of Plasmodium falciparum Dd2 in whole red blood cells, using parasite LDH activity as an index of growth. Test compounds present at 2uM
# HepG2 = assay: GSK_TCMDC: Percent inhibition of human HepG2 cell line. Test compounds present at 10uM.
SMILES,Inhibition (Plasmodium falciparum [1]),Inhibition (Plasmodium falciparum [2]),Inhibition (HepG2)
FC(F)(F)c1cccc(N2CCC(CN3CCC(c4c[nH]c5ccccc45)CC3)CC2)n1.O=C(O)C(F)(F)F,84%,10%,41%
CN1CC[C@H](N(Cc2ccccc2F)c2ccc(C#N)c(Cl)c2)C1,88%,68%,18%
O=C(/C=C/c1ccc(Cl)c(Cl)c1)NC1CCC(CN2CCC(c3c[nH]c4ccccc34)C(O)C2)CC1 (configuration not stated),100%,87%,30%
Cl.Cl.c1ccc2c(NCCCCCCNc3c4ccccc4nc4ccccc34)c3ccccc3nc2c1,99%,80%,60%
Cc1ccc(-n2nc(C)c3c2NC(=O)CSC3c2ccsc2)cc1 (configuration not stated),97%,11%,0%
Br.CNCCc1c(O)ccc2ccccc12,94%,0%,6%
Cc1[nH]c2ccccc2c1C1=CCN(CCCCC2(C)C(=O)Nc3cccc(F)c32)CC1 (configuration not stated),95%,90%,9%
CC(C)CCNC(=O)c1cc(C(=O)c2cc(F)ccc2O)cn(CCC(C)C)c1=O,100%,45%,14%
Cc1ccc(C)c(N2CCN(Cc3ccccc3O)CC2)c1,100%,90%,11%
CC(C)/C(=C(/F)CN1C(=O)C(NC(=O)c2cc3ccccc3[nH]2)C(=O)N(c2ccccc2)c2ccccc21)c1ccccc1 (configuration not stated),98%,82%,7%
COc1ccc(CCNCc2ccc3nc(N)c(C)cc3c2)cc1.Cl,100%,15%,0%
C=CCOc1ccccc1CNCC(O)c1cccc(C(F)(F)F)c1 (configuration not stated),99%,98%,10%
Br.COC(=O)c1ccc(CC(C)NCC(O)c2cccc(OC(F)(F)F)c2)cc1 (configuration not stated),98%,67%,2%
O=C(/C=C/c1ccc(Cl)c(Cl)c1)NCCC1CCC(N2CCC(c3c[nH]c4ccc(O)cc34)CC2)CC1 (configuration not stated),100%,3%,19%
C/C=C1/CN2CC[C@H]1C[C@H]2[C@H](O)c1ccnc2ccc(OC)cc12,99%,45%,0%
S=C(Nc1ccc2c(c1)OCCO2)NC1CCC(CN2CCC(c3c[nH]c4ccccc34)CC2)CC1 (configuration not stated),96% and 92%,1% and 7%,31% and 32%
CN1CC=C(C=Cc2c[nH]c3ccccc23)CC1,86%,64%,14%
O=C1c2ccccc2CCC1CCN1CC=C(c2c[nH]c3ccccc23)CC1 (configuration not stated),89%,83%,5%
COc1ccc(CC(C)NCC(O)c2cccc(C(F)(F)F)c2)cc1 (configuration not stated),98%,94%,0%
O=C(/C=C/c1cc(C(F)(F)F)ccc1F)N1CCC(CN2CCC(c3c[nH]c4ccccc34)CC2)CC1,96%,14%,22%
COc1ccc(NC(=S)NC(NC(=O)CF)C(Cl)(Cl)Cl)cc1[N+](=O)[O-] (configuration not stated),97%,0%,66%
N#Cc1c(Cl)cccc1Oc1ccc(S(=O)(=O)N2CCC(CN3CCC(c4c[nH]c5ccccc45)CC3)CC2)cc1,100%,67%,36%
O=C(Cc1cc(=O)oc2cc(O)ccc12)N1CCC(CN2CCC(c3c[nH]c4ccccc34)CC2)CC1,94%,0%,1%
CNCCCN(C)C(=O)Oc1c(Br)c(C)nc(C)c1-c1ccc(Oc2ccc(OC(F)(F)F)cc2)cc1.Cl,96%,96%,17%
Cc1cc(NC(=O)[C@H](CC(C)C)Nc2ccc(C#N)c3ccccc23)ccc1F.O=C(O)C(F)(F)F,95%,88%,35%
NCc1ccc(-c2ccccc2CN(C(=O)Nc2ccccc2)C2CCN(Cc3ccccc3)CC2)cc1.O=C(O)C(F)(F)F,100%,35%,36%
CCCCCOc1ccc(CC(C)NCC(O)c2cccc(Cl)c2)cc1 (configuration not stated),100%,99%,0%
Cc1ccc(CC(C)NCC(O)c2cccc(Cl)c2)cc1F.Cl (configuration not stated),95%,88%,1%
CCOC(C(=O)OCC1CCCN1C)(c1ccccc1)c1ccccc1 (configuration not stated),97%,3%,13%
